These compounds were tested on TDF (assay: H1.0 immunofluorescence intensity relative to DMSO (% of DMSO); higher = stronger H1.0 induction, active = 120 or more). Details: concentration: 10 µM; 24 h.
Outline: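 In 384-well plates holding 800 HCC1569 or TDF cells per well in RPMI with 10% FBS, compounds were tested at 10 µM for 24 h at 37 °C in triplicate. Fixation used 3.7% formaldehyde. Staining used a rabbit anti-H1.0 antibody with an AlexaFluor 647 secondary, plus DAPI. Each value, H1.0 nuclear intensity or cell number, is a median of replicates shown as percent of the plate control, and HCC1569 values were smoothed for positional effects.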
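Also: TDF is a line of transformed human dermal fibroblasts of mesenchymal origin.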

H1.0 immunofluorescence intensity, active:
CC[C@@]1(O)C(=O)OCc2c1cc1n(c2=O)Cc2cc3c(CN(C)C)c(O)ccc3nc2-1 129

H1.0 immunofluorescence intensity, inactive:
c1cc(OCCN2CCCCC2)cc(-c2n[nH]c3ccc(-c4ncn[nH]4)cc23)c1 84.6
Cc1ccccc1C(=O)c1ccc(Nc2ccc(Br)cc2N)cc1Cl 93
Nc1cccc(-c2cc3c(Oc4cccc(O)c4)ncnc3[nH]2)c1 [GSK3b Inhibitor XII, TWS119] 112
CCCNC(=O)NS(=O)(=O)c1ccc(Cl)cc1 [Chlorpropamide] 93.2
CCCCCC=CCC=CCC=CCC=CCCCC(=O)OC(CO)COC(=O)CCCCCCCCCCCCCCCCC (stereo unspecified) [1-Stearoyl-2-arachidonoyl-glycerol] 98.4
CCCCCC=CCC1OC1C=CC(O)CC=CCCCC(=O)O (stereo unspecified) [Hepoxilin A3] 93.8
CS(=O)(=O)c1ccc(C(O)C(COC(=O)CN)NC(=O)C(Cl)Cl)cc1 (stereo unspecified) [Thiamphenicol glycinate] 98.4
O=C1Nc2ccc(Cl)cc2C1=Cc1cc(Cl)c(O)c(Cl)c1 [PKR Inhibitor, Negative Control] 95.1
CCN(CC)C(C)C(=O)N1c2ccccc2Sc2ccccc21.Cl (stereo not drawn) [10-(alpha-Diethylaminopropionyl)-phenothiazine hydrochloride] 98.5
NC(CS(=O)O)C(=O)O [L-Cysteinesulfinic Acid] 96.7
CCCn1c(=O)[nH]c(=O)c2[nH]cnc21 [3-n-Propylxanthine] 92.3
CN1CCC(=C2c3ccccc3CC(=O)c3sccc32)CC1.O=C(O)C=CC(=O)O [Ketotifen fumarate] 91.6
COC(=O)N=NC=C1C=[N+]([O-])c2ccccc2N1O [Carbadox] 95.8
CCC(=O)c1ccc2c(c1)N(CCCN(C)C)c1ccccc1S2.Cl [Propionylpromazine hydrochloride] 104
Nc1ccccc1NC(=O)CCCCCCC(=O)Nc1ccccc1 [N~1~-(2-aminophenyl)-N~8~-phenyloctanediamide] 92.6
CCCCCC=CCC=CC=CC=CC(O)C(O)CCCC(=O)O (stereo unspecified) 99.2
O=C(NO)c1cccc(C(=O)NCCc2ccccc2)c1 [N1-hydroxy-N3-phenethylisophthalamide] 90.4
CC1(C)SC2C(NC(=O)COc3ccccc3)C(=O)N2C1C(=O)[O-] (stereo unspecified) [Pencillin V] 87.4
COc1ccc2c(c1)CC[C@@H]1[C@@H]2CC[C@]2(C)[C@@H](NCCCCCCN3C(=O)C=CC3=O)CC[C@@H]12.O 99.9
CC(C)c1cccc(C(C)C)c1N1C(=O)c2ccc(O)cc2C1=O 119
NS(=O)(=O)Cc1noc2ccccc12 [Zonisamide] 96
CN(C)CCC(CSc1ccccc1)Nc1ccc(S(=O)(=O)NC(=O)c2ccc(N3CCN(Cc4ccccc4-c4ccc(Cl)cc4)CC3)cc2)cc1[N+](=O)[O-] (stereo unspecified) 110
O=C(Nc1cccc(C(F)(F)F)c1)Nc1cc(S(=O)(=O)NC2CC2)ccc1-c1ccsc1 94.6
Nc1ncnc2c1nc(Sc1ccc(Cl)cc1)n2C1OC2COP(=O)([O-])OC2C1O.[Na+] (stereo unspecified) [8-(4-Chlorophenylthio)-cAMP sodium] 93.1
CCCCCC=CCC=CC=CC=CC(SCC(N)C(=O)O)C(O)CCCC(=O)O (stereo unspecified) [Leukotriene E4] 92.6
N[C@@H](Cc1cc(I)c(Oc2cc(I)c(O)c(I)c2)c(I)c1)C(=O)O [L-thyroxine] 97.6
CCCCCCCCCCCCCCCCOCC(COP(=O)([O-])OCC[N+](C)(C)C)OC(=O)NC (stereo unspecified) 95.7
OC(CS)C(O)CS (stereo unspecified) 93.7
COc1cc2ncnc(Nc3ccc(O)c(Br)c3)c2cc1OC [JAK3 Inhibitor II] 83.8
CC12CCC3c4ccc(O)cc4CCC3C1CCC2O (stereo unspecified) [Estradiol] 97.6
